These results are taken from PubChem BioAssay (Tox21).

Each structure is given as a SMILES string. Unmarked numbers belong to inactive results. Active and inactive are the calls of the source. Calls follow the shape of the dose curve; as a rule, active = well fitted activation curve with a large enough effect in the repeat runs; inconclusive = weak or mixed curves; inactive = flat fitted curve, though single readings scatter.
% is scaled to controls: 0 for no effect and ±100 for the full control effect.

Androgen receptor (Homo sapiens), sequence (P10275 whole entry, looked up): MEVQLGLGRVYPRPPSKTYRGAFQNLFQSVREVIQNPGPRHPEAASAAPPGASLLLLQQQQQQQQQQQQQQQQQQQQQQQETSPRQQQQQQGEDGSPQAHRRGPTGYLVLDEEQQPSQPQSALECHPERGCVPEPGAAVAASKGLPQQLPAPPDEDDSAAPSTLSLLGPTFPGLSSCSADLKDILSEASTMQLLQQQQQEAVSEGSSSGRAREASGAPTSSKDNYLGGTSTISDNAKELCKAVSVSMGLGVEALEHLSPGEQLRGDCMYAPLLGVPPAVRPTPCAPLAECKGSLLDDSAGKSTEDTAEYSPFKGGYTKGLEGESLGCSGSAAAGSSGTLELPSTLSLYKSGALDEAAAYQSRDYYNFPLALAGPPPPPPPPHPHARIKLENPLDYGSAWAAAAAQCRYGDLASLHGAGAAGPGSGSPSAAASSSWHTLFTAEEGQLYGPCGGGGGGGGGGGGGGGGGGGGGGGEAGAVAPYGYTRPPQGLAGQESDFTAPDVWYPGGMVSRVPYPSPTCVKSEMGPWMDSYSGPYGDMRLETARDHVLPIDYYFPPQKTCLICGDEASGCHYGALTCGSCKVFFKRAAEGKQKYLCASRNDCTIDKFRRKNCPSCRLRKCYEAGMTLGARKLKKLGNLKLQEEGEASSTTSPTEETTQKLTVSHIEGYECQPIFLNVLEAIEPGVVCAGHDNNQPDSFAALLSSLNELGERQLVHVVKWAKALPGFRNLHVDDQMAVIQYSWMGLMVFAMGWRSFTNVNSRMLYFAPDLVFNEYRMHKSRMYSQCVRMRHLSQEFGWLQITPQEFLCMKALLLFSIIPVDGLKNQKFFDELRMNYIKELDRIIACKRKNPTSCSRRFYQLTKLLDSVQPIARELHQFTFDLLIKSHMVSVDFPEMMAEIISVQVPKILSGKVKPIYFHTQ

The test addresses Androgen receptor (Homo sapiens) (UniProt P10275). As to the kind of experiment: qHTS assay to identify small molecule agonists of the androgen receptor (AR) signaling pathway using the MDA cell line (AID 743040; also: nearly all actives have a fitted effect of over 20% in size). Particulars: MDA-kb2 AR-luc cells, MMTV luciferase, 16 h, active compounds read high; series mostly up to 70.3 µM; activity change: at the top concentration. The text has this:
National Center for Advancing Translational Sciences [NCATS]
NIH Chemical Genomics Center [NCGC]
U.S. Environmental Protection Agency [EPA]
National Institutes of Environmental Health Sciences [NIEHS]
National Toxicology Program [NTP]
U.S. Food and Drug Administration [FDA]
Androgen receptor (AR), a nuclear hormone receptor, plays a critical role in AR-dependent prostate cancer and other androgen related diseases. Endocrine disrupting chemicals (EDCs) and their interactions with steroid hormone receptors like AR may cause disruption of normal endocrine function as well as interfere with metabolic homeostasis, reproduction, developmental and behavioral functions. To identify the compounds that activate AR signaling, MDA-kb2 AR-luc cell line (from ATCC, deposited by Wilson et al.) was used to screen the Tox21 10K compound library. MDA-kb2 AR-luc cell line is human breast carcinoma cell line that was stably transfected with a luciferase reporter gene under control of the MMTV promoter containing response elements for both androgen receptor (AR) and glucocorticoid receptor (GR).
Tox21 Assay Protocol Summary:
MDA-kb2 AR-luc cells were dispensed at 3,000 cells/5 uL/well of culture medium into white wall/solid-bottom 1536-well plates using a Multidrop Combi (ThermoFisher Scientific, Waltham, MA) dispenser. After the assay plates were incubated at 37C and 0% CO2 for 5 h, 23 nL of compounds dissolved in DMSO, positive controls or DMSO only was transferred to the assay plate by a Pintool station (Kalypsys, San Diego, CA). The plates were incubated at 37C and 0% CO2 for 16 h. Then 4 uL of ONE-Glo reagent (Promega, Madison, WI) was added to each plate using a Bioraptr Flying Reagent Dispenser (FRD) workstation (Beckman Coulter, Indianapolis, IN, USA) and luminescence was quantified on a ViewLux (PerkinElmer, Shelton, CT) plate reader after 30 min incubation at room temperature.
(In general: Quantitative high-throughput screening tests each substance at several concentrations.)
Regarding `CCCCOC(=O)c1ccc(O)cc1`, the result was inactive. In the case of `O=C(Nc1ncc([N+](=O)[O-])s1)c1cccs1`, the “activity change” value is -7.48%. As for `CN(C)CCOC(c1ccccc1)c1ccccc1`, the compound was called inactive. Same read-out and setting: then `COc1ccc2c(c1)c(CC(=O)O)c(C)n2C(=O)c1ccc(Cl)cc1`, with “inactive”.

As to `CN(C)C(=O)Nc1ccc(Cl)c(Cl)c1`, the call was inactive. Take `C1CCC(C(CC2CCCCN2)C2CCCCC2)CC1` (stereo not given): the “activity change” value was -13.4%. Consider `CCOc1ccc(NC(C)=O)cc1`, for which the outcome was inactive.

As for `COc1cccc(O)c1O`, the “activity change” value was -2.53% [at 95 µM]. For the compound `CCCCCCc1ccc(O)cc1O`, the compound was called inactive.

Consider `CCCCC1(COC(=O)CCC(=O)O)C(=O)N(c2ccccc2)N(c2ccccc2)C1=O`, for which the result was inactive.
